Compound activity deposited in PubChem BioAssay by The Scripps Research Institute Molecular Screening Center.
Shown is part of a subset that was picked to be rich in hits.
TTR transcr act: activators of transthyretin transcription; SH-SY5Y TTR promoter Gaussia luciferase, luminescence; 100% = recombinant luciferase protein wells; activation, % at 16.7 µM; actives 1.3% (n = 92,000);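 active means activation above the mean of all tested compounds plus 3 SD, cut at about 9.5% in these data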;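 further: cells exposed to compounds for one day before reading; 0% = median of all test compound wells on the plate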
HuH7 TTR inh: decreases TTR transcription in HuH7 cells in activator counter-screen; HuH7 TTR promoter-Gaussia luciferase reporter, luminescence; actives 4% (n = 1,100); shares compounds with TTR transcr act; inhibition, % at 16.7 µM; AID 1117279;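 active means average inhibition above the solvent-only control wells' mean plus 3 SD, cut at about 15% in these data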;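 further: 0% = cells with DMSO only and 100% = cells with inhibitor control FD; inhibitors lower well luminescence so higher value means more inhibition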
TTR act confirm: human TTR transcription activation, confirmation; shares compounds with TTR transcr act; SHSY5Y TTR promoter Gaussia luciferase, luminescence; 100% = purified Lucia enzyme wells, no cells; activation, % at 16.7 µM; 1,100 tested, under 10 active; AID 1117280;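 active means mean activation above a set limit taken from the earlier primary screen, cut at about 11% in these data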;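 further: 0% = DMSO-treated cells and 100% = recombinant Lucia luciferase without cells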
Numbers without * were called inactive.

SMILES | TTR transcr act | others
O=C(Nc1ccccc1Cl)O[C@@H]1CC[C@@]23CCCN2C(=O)CCC[C@H]3C1 | -2
CN1CCC(N[C@@H](Cc2c[nH]c3ccccc23)C(=O)NCC(c2ccccc2)c2ccccc2)(C(=O)NC2CCCCC2)CC1 | -5
COCCCNC(=O)C[C@H]1C(=O)N(Cc2ccc(OC)cc2)C2=CCCCC[C@@]21C(=O)OC | 7
O=C(NCCc1ccccc1)OCc1cn(-c2ccc(Cl)cc2)nn1 | -1
C[C@@H]1CN([C@@H](C)COC(=O)C(C)(C)C)C(=O)c2cc(NC(=O)Nc3ccccc3)ccc2O[C@@H](C)CCCCO[C@H]1CN(C)S(=O)(=O)c1ccc(F)cc1 | 0
CCOC(=O)c1cc(N2CCCCC2)nc2ccccc12 | 0
COC(=O)[C@]12C[C@H](CC(=O)N3CCN(C(=O)c4ccco4)CC3)C(=O)N(Cc3ccc(Cl)cc3Cl)C1=C[C@H](C(C)(C)C)O[C@@H]2C | -2
CN(Cc1ccccc1)C(=O)OCc1cn(Cc2ccccc2Cl)nn1 | -2
COc1ccc2c(c1)Sc1ccc(Cl)cc1N2 | -1
CC(C)c1cccc(-c2csc(C(O)c3ccco3)n2)c1 (stereo not given) | -1
Cc1ccc(CN2CCCCC(NC(=O)Nc3cccc([N+](=O)[O-])c3)C2=O)cc1 (stereo not given) | -2
O=C(Nc1ccc([N+](=O)[O-])cc1)NN1CCCCCC1 | 0
C[C@H]1[C@@H](OC(=O)Oc2ccc([N+](=O)[O-])cc2)CC[C@@]23CCCN2C(=O)CCC[C@@H]13 | 0
COc1cc(NC(=O)c2cc(C)on2)cc(C(=O)Nc2cccc(C(F)(F)F)c2)c1 | -1
CN(C)CCCNC(=O)c1cc(C(=O)Cc2ccccc2)c[nH]1 | 21* | HuH7 TTR inh=-11;TTR act confirm=0
COc1ccc2nc(NC(=O)CSc3ccccc3)sc2c1 | -1
C[C@@H]1CN([C@H](C)CO)C(=O)CCCn2nncc2CO[C@H]1CN(C)C(=O)c1cc(-c2ccccc2)on1 | 3
CC(C)c1nc2sc3c(=O)[nH]c(=S)[nH]c3c2c2c1CCCC2 | 0
COc1ccc(C2CC(=O)C3=C(C2)NC(C)=C(C#N)C3c2ccc(N(C)C)cc2)cc1 (stereo not given) | -2
O=C(NC1CCCCC1)C(c1ccco1)N(Cc1cccs1)C(=O)Cn1nnc2ccccc21 (stereo not given) | -3
CC(=O)N1C(C)(C)CC(=NOC(=O)c2ccccc2)CC1(C)C | -1
FC(F)(F)c1ccccc1Cn1ccc2ccc(-c3ccc4ccn(Cc5ccccc5C(F)(F)F)c4c3)cc21 | 18* | HuH7 TTR inh=-6;TTR act confirm=0
COc1cccc(NC(=O)n2ccc3ccc(-c4ccc5cc[nH]c5c4)cc32)c1 | -1
COc1ccc(-n2c(C)cc(C(=O)COC(=O)c3cc(NC(=O)c4cccs4)c(OC)c(OC)c3)c2C)cc1 | 9.8* | HuH7 TTR inh=-12;TTR act confirm=0
O=S1(=O)CCOC[C@H](Cc2ccccc2)N1Cc1ccc(F)cc1 | 6
SMILES | TTR transcr act | others
O=S(=O)(NCc1cc(-c2ccccc2)no1)c1ccc(Cl)cc1 | 0
COc1cccc(C(=O)C2CCCN(C(=O)c3ccc(C#CC(C)(C)O)cc3)C2)c1 (stereo not given) | 0
O=C(COc1ccc(Cl)cc1)NCc1nnc(SCC(=O)NCc2ccc3c(c2)OCO3)o1 | -1
COc1ccc(/C=C(\C#N)C(=O)OCC(=O)NC(C)c2ccccc2)cc1 (stereo not given) | 17* | HuH7 TTR inh=-12;TTR act confirm=0
COc1ccc(/C=C2\N=C3CCCCCN3C2=O)cc1 | 3
COC(=O)c1cc(NC(=O)c2cc(-c3ccc(C(F)(F)F)cc3)oc2C(F)(F)F)ccc1N1CCOCC1 | -1
CN(Cc1ccccc1)C(=O)OCc1cn(Cc2cc(F)cc(F)c2)nn1 | 1
O=C(Nc1ccc(Br)cc1)O[C@@H]1CC[C@@]23CCCN2C(=O)CCC[C@H]3C1 | 1
O=C(CN(c1ccc(Cl)c(C(F)(F)F)c1)S(=O)(=O)c1ccccc1)N/N=C/c1cccc2c1OCCO2 | 10* | HuH7 TTR inh=0;TTR act confirm=-1
CCn1ncc(/C=N\NC(=O)c2csc3ccccc23)c1C | 15* | HuH7 TTR inh=18*;TTR act confirm=-1
O=C(O)CCC(=O)N1CCN(S(=O)(=O)c2cccs2)CC1 | 4
Cc1ccc(CC(=O)NCc2ccc(F)cc2)cc1 | 0
Cc1cccc(NC(=O)CSc2nnc(NC(=O)c3ccco3)s2)c1 | 11* | HuH7 TTR inh=-29;TTR act confirm=3
CCC[C@H]1[C@@H](OC(=O)NCc2ccc(C)cc2)CC[C@@]23CCCN2C(=O)CCC[C@@H]13 | 1
S=c1[nH]nc(COc2ccccc2)n1/N=C/c1cccc(Br)c1 | -1
COc1ccccc1CNC(=O)c1cc(-c2ccccc2C)nn1CC1CC(c2cccnc2)=NO1 (stereo not given) | -3
O=C(CCSc1ccccc1)NCC1CCCO1 (stereo not given) | 15* | HuH7 TTR inh=-5;TTR act confirm=0
COC(=O)[C@]12C[C@H](CC(=O)N3CCN(C(=O)C4CC4)CC3)C(=O)N(CCc3ccc(OC)c(OC)c3)C1=C[C@H](COCc1ccccc1)O[C@@H]2C | 2
COc1ccc2c3c1OC1CC(O)C=CC31CCN(C)C2 (stereo not given) | 12* | HuH7 TTR inh=-10;TTR act confirm=0
CC(Cc1ccccc1)N(C)C(=O)CN1C(=O)c2ccccc2C1=O (stereo not given) | 0
Cc1cccc(NC(=S)N2CCN(c3ccccn3)CC2)c1 | 4
O=C(COC(=O)c1cccc(F)c1)Nc1cccnc1Cl | -1
O=C(NC1CCN(Cc2ccccc2)CC1)c1ccccc1Cl | 1
Cc1ccccc1CN1CCCCC(NC(=O)C2CCC2)C1=O (stereo not given) | 0
O=C(CN1C(=O)S/C(=C\c2ccccn2)C1=O)Nc1ccc(F)cc1 | -1
SMILES | TTR transcr act | others
CCC[C@H]1[C@@H](OC(=O)Oc2ccc([N+](=O)[O-])cc2)CC[C@@]23CCCN2C(=O)CCC[C@@H]13 | -2
COC(=O)c1ccc(NC(=O)COc2cccc(-n3cnnn3)c2)cc1 | -2
O=C(NC1CCCCN(Cc2ccc(Cl)cc2)C1=O)c1cccc([N+](=O)[O-])c1 (stereo not given) | -1
CCN(CC)c1ccc(/C=N/NC(=O)c2ccc([N+](=O)[O-])cc2)cc1 | 0
CCN1C(=O)[C@@H]2[C@@H](c3ccc(-c4ccc5c(c4)OCO5)cc3)N3CCCC[C@@]3(C(=O)OC)[C@@H]2C1=O | -2
COc1ccc(Cc2nnc(NC(=O)c3ccc(OC(C)=O)cc3)s2)cc1OC | 5
Cc1ccc(S(=O)(=O)N2CC(O)CC2C(=O)NCc2ccc3c(c2)OCO3)cc1 (stereo not given) | 15* | HuH7 TTR inh=-4;TTR act confirm=-1
O=C(c1cc2nc(-c3ccccc3)cc(C(F)(F)F)n2n1)N1CCCC1 | -1
O=Cc1ccc(OCc2ccc3c(c2)OCO3)cc1 | 9.8* | HuH7 TTR inh=-16;TTR act confirm=0
CCc1nc2ccc(C(=O)NCCCN3CCCC3=O)cn2c1N(C)CCC(C)C | 1
O=C(NCCc1c[nH]c2ccccc12)OCc1cn(Cc2ccccc2F)nn1 | -1
COc1ccc(CCn2c(C)nc3ccccc3c2=O)cc1OC | 0
COc1cccc(CSc2nc3cc4c(cc3cc2C)OCCO4)c1 | 18* | HuH7 TTR inh=-11;TTR act confirm=0
